The source made the active and inactive calls. No rule for the calls is given here. Where a SMILES comes first, the peptide text is derived from it. The star is where a group is joined. Boc = CC(C)(C)OC(=O)*
target: Pantothenate synthetase (Mycobacterium tuberculosis (strain ATCC 25618 / H37Rv)) (UniProt P9WIL5); assay: Coupled enzyme confirmation of inhibitors against recombinant Mtb PanC (AID 375); settings: coupled enzyme assay; at 10 µM, hits give high values;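 also: 0% = full reaction with vehicle and 100% = no enzyme background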
Sequence (P9WIL5 whole entry, looked up): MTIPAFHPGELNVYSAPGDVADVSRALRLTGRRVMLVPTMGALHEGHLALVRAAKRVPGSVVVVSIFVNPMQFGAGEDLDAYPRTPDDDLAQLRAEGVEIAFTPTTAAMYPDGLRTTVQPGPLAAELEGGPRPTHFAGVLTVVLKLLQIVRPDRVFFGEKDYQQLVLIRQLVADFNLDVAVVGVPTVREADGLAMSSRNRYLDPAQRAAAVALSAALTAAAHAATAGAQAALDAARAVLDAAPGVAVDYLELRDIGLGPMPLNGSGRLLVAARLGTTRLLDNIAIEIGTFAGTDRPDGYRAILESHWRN

Compound | inhibition
Cc1cc(C)c(NC(=O)C2CCCN2CCO)c(C)c1 (stereo not given) | 0% (inactive)
Cc1csc(NC(=O)CCn2c(=O)oc3ccccc32)n1 | 1% (inactive)
Cc1cc2cc(CN(CC3CCCO3)C(=O)c3cnccn3)c(=O)[nH]c2cc1C (stereo not given) | 4% (inactive)
CCCc1ccccc1OCCNC(C)=O | 3% (inactive)
COc1ccc(CN(C(=O)c2oc3ccccc3c2C)C2CCS(=O)(=O)C2)cc1 (stereo not given) | 0% (inactive)
Nc1nc(-n2cnnc2)nn1-c1ccccc1 | 0% (inactive)
O=C(CCCCCn1c(SCc2ccncc2)nc2ccccc2c1=O)NCc1ccco1 | 0% (inactive)
Cc1c(C(=O)O)oc2ccc(S(=O)(=O)NCc3ccccc3)cc12 | 0% (inactive)
CC(=O)c1cccc(NC(=O)N2CCCC2C(=O)NCc2ccc(C)cc2)c1 (stereo not given) | 4% (inactive)
Cc1cc(NC(=O)C2=C(O)c3ccccc3S(=O)(=O)N2C)no1 | 0% (inactive)
COc1ccc(CNCC(=O)Nc2cc(C)nn2-c2nc(C)cc(C)n2)cc1OC | 0% (inactive)
COc1ccc(CN2C(=O)CN=C2Nc2ccc(C)cc2C)cc1 | 6% (inactive)
CCOC(=O)c1[nH]c2ccccc2c1NC(=O)CCN1CCN(C(=O)OCC)CC1 | 0% (inactive)
COc1ccc(-c2ccc(=O)n(Cc3cc(=O)n4ccccc4n3)n2)cc1 | 0% (inactive)
CCOc1ccccc1C1CC(=O)NC(SCC)=C1C#N (stereo not given) | 0% (inactive)
O=C(CCc1nc2ccccc2s1)OCC(=O)N1CCN(C(=O)c2ccco2)CC1 | 4% (inactive)
CCS(=O)(=O)N1CCC(C(=O)N2CCOCC2)CC1 | 2% (inactive)
O=C(CCN1C(=O)c2ccccc2C1=O)Nc1ccc(F)cc1 | 0% (inactive)
CCN(CC)CCN1C(=O)C(=O)/C(=C(/O)c2c(C)[nH]c(C(=O)OC)c2C)C1c1ccco1 (stereo not given) | 0% (inactive)
O=C(CN(Cc1ccc(F)cc1)C(=O)Cn1nnc2ccccc21)NCC1CCCO1 (stereo not given) | 0% (inactive)

Compound | inhibition
CCOC(=O)c1cc2c(=O)n3cccc(C)c3nc2n(CC2CCCO2)c1=NC(C)=O (stereo not given) | 7% (inactive)
CCC(C)(C(=O)NC1CCCCC1)N(Cc1ccco1)C(=O)c1ccc2c(c1)OCO2 (stereo not given) | 0% (inactive)
CSC1=N/C(=C\C=C\c2cccs2)C(=O)S1 | 1% (inactive)
Cc1cc(NC(=O)CS(=O)(=O)c2cn(Cc3cccc(F)c3)c3ccccc23)no1 | 4% (inactive)
CCC(C)C(NC(=O)OC(C)(C)C)C(=O)NC(CC(C)C)C(N)=O (stereo not drawn) (Boc-Ile-Leu-NH2; configuration not given here) | 0% (inactive)
NC(=O)c1cc(-c2ccccc2)nc(N2CCOCC2)n1 | 0% (inactive)
C=CCN1C(=O)C2(C(C#N)=C(N)Oc3n[nH]c(CCC)c32)c2ccccc21 (stereo not given) | 0% (inactive)
COc1ccc(S(=O)(=O)N2Cc3ccccc3CC2C(=O)Nc2ccc(O)cc2)cc1OC (stereo not given) | 10% (inactive)
Cc1nc2ccc(S(=O)(=O)NC(C(=O)NCc3cccs3)C(C)C)cc2s1 (stereo not given) | 0% (inactive)
O=C(c1cc(-c2cccs2)on1)N1CCc2ccccc2C1 | 2% (inactive)
Cc1cc(C)nc(-n2nc(C)cc2NC(=O)c2ccc(Br)o2)n1 | 0% (inactive)
COc1cc(NC(=O)NC(C)(C(F)(F)F)C(F)(F)F)cc(OC)c1OC | 0% (inactive)
CC(NS(=O)(=O)c1ccc(OCC(=O)N2CCOCC2)c(Cl)c1)c1ccccc1 (stereo not given) | 1% (inactive)
CC(=O)NC(CCS(C)(=O)=O)C(=O)Nc1cccc(C)c1 (stereo not given) | 3% (inactive)
O=C1CN=C(Nc2cccc(C(F)(F)F)c2)N1C1CCCC1 | 0% (inactive)
CC(C)Cn1cc(C(=O)NCC2CCCO2)c2c3ccccc3n(C)c2c1=O (stereo not given) | 4% (inactive)
OCCN(CCO)c1nc(N2CCCCC2)c2nc(N(CCO)CCO)nc(N3CCCCC3)c2n1 | 0% (inactive)
N#CC1=C(N)N(c2ccccc2)C(c2ccccc2)C1(C#N)C#N (stereo not given) | 0% (inactive)
Cc1nn(C(=O)c2ccccc2)c2c1C(=O)CC(C)(C)C2 | 0% (inactive)
CC1(C)CC(CCNC(=O)c2ccco2)CC(C)(C)N1 | 0% (inactive)

— PubChem BioAssay
